CCHFV vOTU inh – CCHFV vOTU protease inhibitors, primary screen, biochemical, Pep-AMC substrate, fluorescence; Crimean-Congo hemorrhagic fever virus L polyprotein viral ovarian tumor (vOTU) protease …; inhibition, % at 11.5 µM; 370,000 tested, 0.55% active; in the data active means inhibition above about 30%
BoNT-A LC inh2 – BoNT/A light chain protease inhibitors, primary screen, biochemical, flow cytometry, MLPCN library; Botulinum neurotoxin type A light chain protease (Clostridium botulinum A str. ATCC 3502); multiplex microsphere protease substrate cleavage; inhibition, % at 10 µM; 360,000 tested, 0.17% active; AID 588499, 2011
SARS 3CLpro inh – SARS-CoV 3CLpro protease inhibitors, primary screen, biochemical, quenched FRET; recombinant SARS-CoV 3CLpro, quenched FRET peptide cleavage; 290,000 tested, 0.14% active; inhibition, % at 6 µM; in the data active means inhibition above about 12%
BoNT F protease – BoNT/F light chain protease inhibitors, primary screen, biochemical, flow cytometry, MLPCN library; 360,000 tested, 0.22% active; inhibition, % at 10 µM; Multiplex microsphere protease cleavage assay; AID 588497, 2011; in the data active means inhibition above about 35%, passing the limit was not always enough; inconclusive means no clear call, values can overlap the other calls
Bead autofluor – flagged as autofluorescent in microsphere protease counterscreen; AID 624483; fluorescence intensity (test concentration not listed); compound autofluorescence counterscreen, microsphere flow cytometry; hits give high values; 360,000 tested, 3.1% active; in the data active means fluorescence intensity above about 16000; inconclusive means no clear call, values can overlap the other calls
Anthrax LF inh2 – Bacillus anthracis LF protease inhibitors, primary screen, biochemical, multiplex microsphere, MLPCN library; inhibition, % at 10 µM; 360,000 tested, 0.12% active; multiplex microsphere protease cleavage assay; Lethal factor (Bacillus anthracis), P15917
Target sequence (P15917 whole entry, looked up): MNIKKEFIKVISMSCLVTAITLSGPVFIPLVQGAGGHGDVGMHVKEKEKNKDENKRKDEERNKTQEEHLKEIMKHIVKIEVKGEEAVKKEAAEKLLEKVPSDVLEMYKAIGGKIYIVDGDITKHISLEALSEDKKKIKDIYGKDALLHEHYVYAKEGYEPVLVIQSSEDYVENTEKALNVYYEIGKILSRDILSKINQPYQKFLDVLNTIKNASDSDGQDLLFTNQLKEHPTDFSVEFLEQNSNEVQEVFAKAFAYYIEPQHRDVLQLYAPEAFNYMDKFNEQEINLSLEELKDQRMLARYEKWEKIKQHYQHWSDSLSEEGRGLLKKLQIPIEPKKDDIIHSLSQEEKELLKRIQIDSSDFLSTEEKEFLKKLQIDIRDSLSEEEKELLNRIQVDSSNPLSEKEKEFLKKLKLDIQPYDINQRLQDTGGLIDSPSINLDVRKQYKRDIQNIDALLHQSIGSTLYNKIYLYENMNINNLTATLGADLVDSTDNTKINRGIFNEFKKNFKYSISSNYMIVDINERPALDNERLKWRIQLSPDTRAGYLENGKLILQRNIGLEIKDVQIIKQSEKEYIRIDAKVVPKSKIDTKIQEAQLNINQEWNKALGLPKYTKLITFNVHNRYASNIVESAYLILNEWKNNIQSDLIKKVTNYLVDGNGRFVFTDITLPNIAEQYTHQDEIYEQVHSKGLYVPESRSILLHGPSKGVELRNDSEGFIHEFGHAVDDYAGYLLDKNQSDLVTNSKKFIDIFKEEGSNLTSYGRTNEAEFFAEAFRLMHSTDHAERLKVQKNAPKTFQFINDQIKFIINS
Each line names hits and unclear results; the compound was inactive in the other large screens. Compounds with a hit are over-represented: about 3.9% of the library has one in this group of screens. Unless noted, no stated cut-off is given here; in the data, active means inhibition above about 30%; inconclusive means no clear call, values can overlap the other calls; inactive means below that.

CC(C)c1ccc2oc(-c3ccc(NC(=O)c4ncn[nH]4)cc3)nc2c1	none
CCn1c(N)c(C(=O)N2CCOCC2)sc1=S	none
COCCNC(=O)NC(=O)COC(=O)Cc1ccc2c(c1)OCCO2	Bead autofluor 22511
CCOC(=O)NC1(C(F)(F)F)C(=O)N(Cc2ccccn2)C2=C1C(=O)CC(C)(C)C2 (stereo unspecified)	Bead autofluor 16536
COC(=O)[C@H]1C[C@@]2(C)c3ccccc3N(S(=O)(=O)c3ccccc3)[C@H]2N1C(=O)CNC1CCCCC1	none (no result: BoNT-A LC inh2, SARS 3CLpro inh, BoNT F protease, Bead autofluor, Anthrax LF inh2)
O=C(c1cc(-c2cccnc2)nc2ccc(Br)cc12)N1CCC2(CC1)OCCO2	none (no result: CCHFV vOTU inh, BoNT-A LC inh2, BoNT F protease, Bead autofluor, Anthrax LF inh2)
O=C1c2ccccc2C(=O)C1Cc1cccc2ccccc12	Bead autofluor 21890
CCOC(=O)c1c(NC(=O)C(Sc2ccccc2)c2ccccc2)sc(C(=O)N(C)C)c1C (stereo unspecified)	none
CCCCSc1nc2sc3c(c2c(=O)n1-c1ccccc1)CCN(C)C3	BoNT-A LC inh2 52.0
C[C@H]1CCCN1c1cccc2c1S(=O)(=O)N(C1CC1)CCCO2	none (no result: BoNT-A LC inh2, SARS 3CLpro inh, BoNT F protease, Bead autofluor, Anthrax LF inh2)
Cc1cc(C(C)(C)C)cc(S(=O)(=O)Nc2ccc(O)c(C(=O)O)c2)c1C	BoNT-A LC inh2 inconclusive, Bead autofluor 20140
C[C@@H]1ON(C)[C@H]2C[C@H]3c4[nH]c5c(-c6ccccc6F)cccc5c4CCN3C[C@@H]12	none (no result: BoNT-A LC inh2, SARS 3CLpro inh, BoNT F protease, Bead autofluor, Anthrax LF inh2)
COC(=O)c1cc2c(c3c4cc(F)ccc4n(S(=O)(=O)c4ccc(C)cc4)c13)C(=O)N(C)C2	none (no result: BoNT-A LC inh2, SARS 3CLpro inh, BoNT F protease, Bead autofluor, Anthrax LF inh2)
CCn1c(SCC(=O)NCCc2ccc(Cl)cc2)nnc1-c1cccs1	none
O=C(Nc1nnc(-c2ccccc2Cl)s1)C1CCN(S(=O)(=O)c2ccc(Cl)cc2)CC1	none
CS(=O)(=O)c1ccc2nc(NC(=O)CCN3C(=O)c4ccccc4C3=O)sc2c1	none
O=C(Nc1ccccc1C(F)(F)F)C1CC(=O)N(c2ccccc2F)C1 (stereo unspecified)	Bead autofluor 21214
NC(=O)CN1CCN(c2nc(-c3ccc(F)cc3)cs2)CC1	none
Cc1cc(=O)[nH]c(SCC(=O)Nc2cccc(C)c2C)n1	none (no result: BoNT-A LC inh2, SARS 3CLpro inh, BoNT F protease, Bead autofluor, Anthrax LF inh2)
CC(C)c1ccc(Oc2cccc3c2S(=O)(=O)N([C@H](C)c2ccccc2)C[C@@H](COCc2ccccc2)O3)cc1	none (no result: BoNT-A LC inh2, SARS 3CLpro inh, BoNT F protease, Bead autofluor, Anthrax LF inh2)
O=C(CSc1nc(-c2ccccc2)c(-c2ccccc2)o1)Nc1nnc(-c2ccccc2)s1	Bead autofluor 22803
Brc1ccccc1OCCCN1CCOCC1	Bead autofluor 23079
NC(=O)c1c(NC(=O)CSc2nc3c(c(C(F)(F)F)n2)CCc2ccccc2-3)sc2c1CCCC2	none (no result: CCHFV vOTU inh)
Cc1ccc(C(=O)Nc2ccc3c(c2)nc2n3CCSC2)cc1	Bead autofluor 23988
CC1Cc2ccccc2N1C(=O)Cn1c(=O)cc(O)c2ccccc21 (stereo unspecified)	BoNT-A LC inh2 inconclusive, Bead autofluor 24078
NC1=NC2(CCCCC2)N(c2ccc(F)cc2)C(N)=N1	none
O=C(COc1ccc(F)cc1F)N1CCCCCCC1	none
Cc1ccc(C(=O)NN2C(=O)/C(=C/c3cccn3C)SC2=S)cc1	none
CCCCOCCCNS(=O)(=O)c1ccccc1	none
COc1ccccc1/C=N/n1c(C)nnc1-n1nc(C)cc1C	none
Cc1ccccc1NC(=O)CSCCO	Bead autofluor 22229
C=CCNC(=O)N1CCC(c2nc3ccc(Cl)cc3[nH]2)CC1	none (no result: BoNT-A LC inh2, SARS 3CLpro inh, BoNT F protease, Bead autofluor, Anthrax LF inh2)
CCOc1ccc(C(CC(=O)O)NC(=O)C23CC4CC(CC(C4)C2)C3)cc1 (stereo unspecified)	Bead autofluor 21930
O=C(N[C@H](C(=O)N1CCC[C@H]1C(=O)NC1CCCC1)C1CCCCC1)C1CCCC1	none (no result: BoNT-A LC inh2, SARS 3CLpro inh, BoNT F protease, Bead autofluor, Anthrax LF inh2)
C=CCN1C(=O)[C@@H](CC(=O)N2CCOCC2)[C@]2(C(=O)OC)CCCCC=C12	none (no result: BoNT-A LC inh2, SARS 3CLpro inh, BoNT F protease, Bead autofluor, Anthrax LF inh2)
C[C@@H]1CN([C@@H](C)CO)C(=O)CCCn2cc(nn2)CO[C@H]1CN(C)C(=O)Nc1ccc2c(c1)OCCO2	none (no result: BoNT-A LC inh2, SARS 3CLpro inh, BoNT F protease, Bead autofluor, Anthrax LF inh2)
CCC(CC)C(=O)c1c[nH]c(C(=O)NCCCN2CCOCC2)c1	BoNT-A LC inh2 inconclusive, Bead autofluor 23037
Cc1cccc(C)c1NC(=O)CSCCO	none
CCOC(=O)N1CCN(C2=C(NS(=O)(=O)c3ccccc3)C(=O)c3ccccc3C2=O)CC1	CCHFV vOTU inh 88.8
N#Cc1ccccc1N1CCN(S(=O)(=O)c2ccc3c(c2)CCC(=O)N3)CC1	none (no result: BoNT-A LC inh2, SARS 3CLpro inh, BoNT F protease, Bead autofluor, Anthrax LF inh2)
NC1=NC2(CCCCC2)N(c2cccc(Cl)c2)C(N)=N1	Bead autofluor 16971
O=C(Nc1ccc(Cl)cc1)c1cc2nc(-c3ccco3)cc(C(F)(F)F)n2n1	none
Cc1ccc(N2C(=O)[C@@H]3Cc4ccccc4CN3C2=O)cc1	Bead autofluor 21075
Fc1ccc(C[n+]2csc3ccccc32)cc1	BoNT-A LC inh2 inconclusive, Bead autofluor 22598

Assay outcomes (PubChem)
